The values below come from the supplement of paper PMC12282887.

Counter-ions that a name gives are not always drawn. ± gives the standard deviation of the averaged measurements.

The assay deals with E. coli BW25113 marRABp lux reporter. Put plainly: promoter activity interaction Z-score (Lux/OD deviation from empty-vector control); higher = stronger promoter induction by the compound. As to the method:
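E. coli BW25113 (wild type or ΔmarA/ΔsoxS/Δrob) carrying pTU175 luxCDABE promoter reporters was grown in LB in 384-well plates at 37°C with each of 94 compounds at 4 two-fold concentrations, in biological duplicates. Luminescence and OD600 were read every 30 min for 12 h and integrated as AUC over 8 h (0-8 h WT, 1-9 h mutants). Lux AUC was divided by OD AUC; the interaction score is the residual of a Huber robust fit of each promoter against the empty-vector control, then Z-transformed per promoter.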

Turning to `CO/N=C(\C(=O)N[C@@H]1C(=O)N2C(C(=O)O)=C(COC(C)=O)CS[C@H]12)c1csc(N)n1` [Cefotaxime], the “promoter activity interaction Z-score” value by setting is: (0.0012 µg/ml, genetic background: wild type) -0.109 ± 0.032; (0.0012 µg/ml, genetic background: ΔmarA) -0.16 ± 0.041; (0.0012 µg/ml, genetic background: Δrob) -0.227 ± 0.0043; (0.0012 µg/ml, genetic background: ΔsoxS) -0.0693 ± 0.13; (0.0024 µg/ml, genetic background: wild type) 0.0203 ± 0.031; (0.0024 µg/ml, genetic background: ΔmarA) -0.118 ± 0.093. Further, the “promoter activity interaction Z-score” value (0.0024 µg/ml, genetic background: Δrob) is 0.021 ± 0.12; the “promoter activity interaction Z-score” value (0.0024 µg/ml, genetic background: ΔsoxS) was -0.0591 ± 0.15; the “promoter activity interaction Z-score” value (0.0048 µg/ml, genetic background: wild type) was -0.2 ± 0.023; the “promoter activity interaction Z-score” value (0.0048 µg/ml, genetic background: ΔmarA) is -0.394 ± 0.27; the “promoter activity interaction Z-score” value (0.0048 µg/ml, genetic background: Δrob) was -0.171 ± 0.25; the “promoter activity interaction Z-score” value (0.0048 µg/ml, genetic background: ΔsoxS) is -0.214 ± 0.072. Besides, the “promoter activity interaction Z-score” value is 0.0434 ± 0.19 (0.01 µg/ml, genetic background: wild type); -0.126 ± 0.0051 (0.01 µg/ml, genetic background: ΔmarA); 0.448 ± 0.33 (0.01 µg/ml, genetic background: Δrob); 0.448 ± 0.066 (0.01 µg/ml, genetic background: ΔsoxS).

As to `NC(=O)c1cc[n+](CC2=C(C(=O)[O-])N3C(=O)[C@@H](NC(=O)[C@@H](c4ccccc4)S(=O)(=O)O)[C@H]3SC2)cc1` [Cefsulodin], the “promoter activity interaction Z-score” value is 0.0888 ± 0.07 (1.7 µg/ml, genetic background: wild type); -0.156 ± 0.32 (1.7 µg/ml, genetic background: ΔmarA); -0.151 ± 0.05 (1.7 µg/ml, genetic background: Δrob); -0.273 ± 0.013 (1.7 µg/ml, genetic background: ΔsoxS); 0.026 ± 0.046 (3.5 µg/ml, genetic background: wild type); -0.154 ± 0.15 (3.5 µg/ml, genetic background: ΔmarA). Moreover, the “promoter activity interaction Z-score” value reads like this: (3.5 µg/ml, genetic background: Δrob) -0.188 ± 0.075; (3.5 µg/ml, genetic background: ΔsoxS) -0.12 ± 0.063; (6.9 µg/ml, genetic background: wild type) -0.199 ± 0.15; (6.9 µg/ml, genetic background: ΔmarA) -0.257 ± 0.49; (6.9 µg/ml, genetic background: Δrob) -0.271 ± 0.049; (6.9 µg/ml, genetic background: ΔsoxS) -0.324 ± 0.025. The “promoter activity interaction Z-score” value was 1.24 ± 1.6 (13.9 µg/ml, genetic background: wild type); 0.729 ± 0.25 (13.9 µg/ml, genetic background: ΔmarA); 0.241 ± 0.029 (13.9 µg/ml, genetic background: Δrob); 0.341 ± 0.012 (13.9 µg/ml, genetic background: ΔsoxS).

Take `O=C(O)COCCN1CCN(C(c2ccccc2)c2ccc(Cl)cc2)CC1` (stereo not drawn) [Cetirizine dihydrochloride]: the “promoter activity interaction Z-score” value (28.9 µg/ml, genetic background: wild type) is -0.0717 ± 0.029; the “promoter activity interaction Z-score” value (28.9 µg/ml, genetic background: ΔmarA) came to 0.0437 ± 0.062; the “promoter activity interaction Z-score” value (28.9 µg/ml, genetic background: Δrob) stood at 0.000338 ± 0.29; the “promoter activity interaction Z-score” value (28.9 µg/ml, genetic background: ΔsoxS) was -0.0906 ± 0.0024; the “promoter activity interaction Z-score” value (57.7 µg/ml, genetic background: wild type) is 0.151 ± 0.32; the “promoter activity interaction Z-score” value (57.7 µg/ml, genetic background: ΔmarA) is -0.0182 ± 0.02. The “promoter activity interaction Z-score” value is, setting by setting: (57.7 µg/ml, genetic background: Δrob) -0.17 ± 0.18; (57.7 µg/ml, genetic background: ΔsoxS) -0.0648 ± 0.1; (115.5 µg/ml, genetic background: wild type) -0.301 ± 0.014; (115.5 µg/ml, genetic background: ΔmarA) -0.0679 ± 0.12; (115.5 µg/ml, genetic background: Δrob) -0.391 ± 0.15; (115.5 µg/ml, genetic background: ΔsoxS) -0.384 ± 0.18. In addition, the “promoter activity interaction Z-score” value reads like this: (230.9 µg/ml, genetic background: wild type) -0.385 ± 0.034; (230.9 µg/ml, genetic background: ΔmarA) -0.279 ± 0.0034; (230.9 µg/ml, genetic background: Δrob) -0.565 ± 0.14; (230.9 µg/ml, genetic background: ΔsoxS) -0.389 ± 0.19.
